Results: PubChem BioAssay (NCATS)
Values joined by “and” are separate entries in the source; they are usually repeats but may differ in a detail not shown here. Equal values may be shown once. Inconclusive results are not listed. Where a structure was tested more than once in an assay, its records may differ in their call. Active and inactive are the calls of the source. The call rests on the fitted dose curve; in most records, active means well fitted inhibition curve with a large enough effect; inconclusive means small, poorly fitted or top-dose-only effect; inactive means flat fitted curve, though single readings scatter.

Columns and labels:
[1] = system: CRL-7250; assay: Cytotoxic Profiling of Annotated Libraries Using Quantitative High-Throughput Screening (AID 1296008); settings: Five cell lines viability, CellTiter-Glo ATP luminescence, 48-72 h; max response: stronger effect = lower value; further: potency means the concentration at half of the fitted maximal effect; on max response: on the % scale 0 is the no-effect control and ±100 the full control effect
Procedure, shortened: (§1)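 Cells exposed to compounds for 48 or 72 hr at 37 degrees Celsius. Viability read as ATP-coupled luminescence with CellTiter-Glo after 10 min at room temperature.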

[2] = system: HEK293; assay: as above; settings: Five cell lines viability, CellTiter-Glo ATP luminescence, 48-72 h; max response: stronger effect = lower value
Procedure, shortened: as §1

[3] = system: HaCat; assay: as above; settings: Five cell lines viability, CellTiter-Glo ATP luminescence, 48-72 h; max response: stronger effect = lower value
Procedure, shortened: as §1

[4] = system: KB-3-1; assay: as above; settings: Five cell lines viability, CellTiter-Glo ATP luminescence, 48-72 h; max response: stronger effect = lower value
Procedure, shortened: as §1

[5] = system: NIH3T3; assay: as above; settings: Five cell lines viability, CellTiter-Glo ATP luminescence, 48-72 h; max response: stronger effect = lower value
Procedure, shortened: as §1

[6] = system: HACAT; assay: qHTS assay to identify novel small-molecules to repurpose for Merkel cell carcinoma treatment (AID 1296009); settings: MCC and control cell lines, CellTiter-Glo viability, 72 h; series mostly up to 44.8 µM
Procedure, shortened: (§2)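 Cells were treated for 72 hr at 37 degree celsius with compounds in 8- or 11-point dose response. Viability was read by CellTiter-Glo luminescence, normalized to no-cell (cytotoxicity) and DMSO controls.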

[7] = system: MCC-13; assay: as above; settings: MCC and control cell lines, CellTiter-Glo viability, 72 h; series mostly up to 46 µM
Procedure, shortened: as §2

[8] = system: MCC-26; assay: as above; settings: MCC and control cell lines, CellTiter-Glo viability, 72 h; series mostly up to 46 µM
Procedure, shortened: as §2

[9] = system: W2; assay: qHTS profiling for inhibitors of Plasmodium falciparum proliferation (AID 504749); further: potency means the concentration at half of the fitted maximal effect; settings: P. falciparum in erythrocytes, SYBR Green DNA, 72 h; series mostly up to 28.7 µM
Procedure, shortened: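 P. falciparum-infected erythrocytes (0.3% parasitemia, 2.5% hematocrit) incubated with compound 72 h at 37 C, 5% CO2. Parasite DNA detected by SYBR Green after lysis, overnight at room temperature; normalised to 0.29 uM artemisinin and DMSO.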

[10] = system: HEK293T; assay: qHTS assay to identify novel small-molecules to repurpose for Merkel cell carcinoma treatment (AID 1296009); settings: MCC and control cell lines, CellTiter-Glo viability, 72 h; at 44.8 µM (top of the series) unless noted
Procedure, shortened: as §2
Further: nearly all actives have a fitted effect of over 60% in size.

O=C(CCCN1CCC(O)(c2ccc(Cl)cc2)CC1)c1ccc(F)cc1
active: Potency [2] 18.8 µM | Potency [5] 21.1 µM
inactive: max response [1] -7.49% and -12% | max response [3] 2.18% | outcome [3] | max response [4] 1.13% | outcome [5] | outcome [6] | Potency [7] | Potency [8]

CN(C)CCC=C1c2ccccc2C=Cc2ccccc21
inactive: max response [1] -6.55% | outcome [3] | max response [4] -7.06% and -14.3% | max response [5] -0.444% | outcome [6] | Potency [7] | Potency [8]
active: Potency [9] 1.2 µM | Potency [2] 26.4 µM

CC12CC3CC(C)(C1)CC(N)(C3)C2
inactive: outcome [1] | max response [2] -1.65% and -16.7% | max response [3] 0.352% and -2.07% | max response [4] 0.442% | max response [5] 1.33% and -0.312% | Potency [7]

Cc1cc(C(C)(C)C)cc(C)c1CC1=NCCN1
active: Potency [9] 4.05 µM
inactive: max response [1] -1.37% and -2.32% | max response [2] -19.6% and -11.6% | outcome [3] inactive; activator | max response [4] 3.71% and 6.55% | max response [5] -2.36% | outcome [5] | outcome [6] inactive; activator | Potency [7] | Potency [8]

CN1CCN(C2=Nc3cc(Cl)ccc3Nc3ccccc32)CC1
active: Potency [2] 13.3 µM
inactive: max response [1] -7.49% and -17.9% | max response [3] 2.26% | max response [4] 6.37% | outcome [5] | Potency [7] | Potency [8]

CC(C)Cc1ccc(C(C)C(=O)O)cc1 (stereo not given)
inactive: Potency [9] | max response [1] -13.3% and 3.74% | max response [2] 1.58% and -3.42% | max response [3] -14.1% | outcome [3] | max response [4] 1.49% and -2.93% | max response [5] 2.78% | outcome [5] | outcome [6] | Potency [7]

CCC1(C)CC(=O)NC1=O (stereo not given)
inactive: max response [1] 0.182% | outcome [2] | max response [3] -13.5% | outcome [3] | max response [4] 7.96% and 9.28% | outcome [5] | outcome [6] | outcome [10] | Potency [7]

CN1C2CCC1CC(OC(=O)C(CO)c1ccccc1)C2 (stereo not given)
inactive: max response [1] -10.2% | max response [2] 0.412% | outcome [3] | max response [4] 0.626% | max response [5] -0.822% | outcome [6] | Potency [7] | Potency [8]

CN1CCC(=C2c3ccccc3C=Cc3ccccc32)CC1
inactive: outcome [1] | max response [3] -1.05% | outcome [3] | max response [4] 25.1% and -12.3% | max response [5] -0.507% | outcome [5] | outcome [6] | Potency [7]
active: Potency [2] 10.6 µM

O=c1c(-c2ccc(O)cc2)coc2cc(O)cc(O)c12
inactive: max response [1] 4.48% | max response [2] -3.7% | max response [3] 0.82% | outcome [3] | max response [4] 32.1% | outcome [4] | max response [5] -9.8% and -21.1% | outcome [6] | Potency [7]

COc1nc(C)nc(Cl)c1NC1=NCCN1
inactive: Potency [9] | max response [1] -8.35% | max response [2] -5.08% and -4.05% | outcome [3] | max response [4] 11.6% and 7.19% | max response [5] -2.5% and 2.31% | outcome [6] | Potency [7]

COc1ccc(CCN(C)CCCC(C#N)(c2ccc(OC)c(OC)c2)C(C)C)cc1OC (stereo not given)
inactive: max response [1] -3.47% and -1.73% | max response [2] -14.8% | max response [3] -28.3% | outcome [3] | max response [4] -13.1% and 17.7% | max response [5] -15.4% and 3.75% | outcome [6] | Potency [7]

Nc1ccn([C@H]2CC[C@@H](CO)O2)c(=O)n1
inactive: max response [1] -6.37% and 1.28% | outcome [2] | max response [3] -8.68% | outcome [3] | max response [4] -19.7% | outcome [4] | max response [5] -7.7% and 2.02% | outcome [6] | outcome [10] | Potency [7] | Potency [8]

Fc1ccc([C@@H]2CCNC[C@H]2COc2ccc3c(c2)OCO3)cc1
inactive: max response [1] -5.94% | max response [2] -24.9% | outcome [3] | max response [4] -16.5% and -9.57% | max response [5] -13.3% | outcome [6] | Potency [7]

COc1cc2nc(N(C)CCCNC(=O)C3CCCO3)nc(N)c2cc1OC (stereo not given)
inactive: max response [1] -3.88% | max response [2] 0.95% | max response [3] -0.905% and -4.65% | max response [4] 9.19% and 1.98% | outcome [5] | Potency [7]

CCN1CCCC1CNC(=O)c1cc(S(=O)(=O)CC)c(N)cc1OC (stereo not given)
inactive: outcome [1] | max response [2] -9.52% and 2.43% | max response [3] -3.32% | outcome [3] | max response [4] 8.59% | max response [5] 4.99% | outcome [5] | outcome [6] | Potency [7] | Potency [8]

CC#C[C@]1(O)CC[C@H]2[C@@H]3CCC4=CC(=O)CCC4=C3[C@@H](c3ccc(N(C)C)cc3)C[C@@]21C
inactive: max response [1] -15.2% | max response [3] -29.4% and -8.42% | max response [4] -19.9% | max response [5] -20.2% and -3.41% | Potency [7] | Potency [8]
active: Potency [9] 6.75 µM | Potency [2] 9.35 µM
